Laboratory results: PubChem BioAssay (Tox21)
Values joined by “and” are separate entries in the source; they are usually repeats but may differ in a detail not shown here. Equal entries are not always repeated. Inconclusive results are not listed. More than one record can exist for a structure, and the calls need not agree. Active and inactive are the calls of the source. Unless noted, calls follow the shape of the dose curve; as a rule, active = well fitted curve in the direction sought with a large enough effect in the repeat runs; inconclusive = weak or mixed curves; inactive = no such curve, though single readings can be large; an effect the other way counts as inactive or inconclusive.

Tests used:
[1] = qHTS assay to identify small molecule agonists of the estrogen receptor beta (ER-beta) signaling pathway - cell viability counter screen (AID 1259380); also: nearly all actives have a fitted effect of over 30% in size; also: potency is read from the fitted curve at half-maximal effect
Method in brief: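 ER-beta-UAS-bla HEK293T cells in medium with 2% charcoal-stripped FBS were preincubated 6 hr at 37C, dosed with compound in DMSO for 16 hr, then after the bla read, CellTiter-Glo was added for 30 min at room temperature; luminescence recorded.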

[2] = qHTS assay to identify small molecule antagonists of the estrogen receptor beta (ER-beta) signaling pathway - cell viability counter screen (AID 1259382);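 also: HEK293T cells carrying ER-beta-UAS-bla reporter stimulated with estradiol; series mostly up to about 92 µM; nearly all actives have a fitted effect of over 55% in size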
Method in brief: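 ER-beta-UAS-bla HEK293T cells (2,000/well, 2% charcoal-stripped FBS) were pre-incubated 6 hr at 37C, then given compound plus 1nM final 17-beta-estradiol for 16 hr. Viability was read in the same wells by CellTiter-Glo luminescence after 30 min at room temperature.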

[3] = molecular target: Estrogen receptor (Homo sapiens) (UniProt P03372); assay: qHTS assay to identify small molecule agonists of the estrogen receptor alpha (ER-alpha) signaling pathway in the presence of an antagonist (AID 1259383; calls by dose curve; also: nearly all actives have a fitted effect of over 15% in size; also: potency is read from the fitted curve at half-maximal effect; as to activation: top concentration of the series differs between compounds)
Method in brief: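 VM7Luc4E2 cells (endogenous full-length ER-alpha, 4×ERE-luciferase) were precultured 5 days in phenol red-free medium with 10% charcoal-stripped FBS, given 10.0nM ICI-182,780 (final), then treated with compounds at 15 concentrations for 22hr at 37C; luminescence read with ONE-Glo.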

[4] = qHTS assay to identify small molecule agonists or antagonists of the thyroid stimulating hormone receptor (TSHR) signaling pathway - wild type cell line counter screen (AID 1259384; calls by dose curve)
Method in brief: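 Wild-type Hek293 cells, 800/well, 18 h at 37C, then compound with Ro20-1724 for 30 min RT. cAMP by HTRF (cAMP-d2/anti-cAMP cryptate), 1 h RT, fluorescence read. 15 concentrations, triplicates.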

[5] = molecular target: Thyrotropin receptor (Homo sapiens) (UniProt P16473); assay: qHTS assay to identify small molecule antagonists of the thyroid stimulating hormone receptor (TSHR) signaling pathway (AID 1259385; calls by dose curve; also: nearly all actives have a fitted effect of over 20% in size)
Method in brief: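 TSHR-HEK293 cells (800/well) plated 18 h, then compounds with Ro20-1724 and TSH at 1.5 ng/mL final, 30 min at room temperature. cAMP quantified by HTRF (cAMP-d2/anti-cAMP-cryptate, 1 h); 15 concentrations in triplicate.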

[6] = qHTS assay to identify small molecule agonists of the estrogen receptor alpha (ER-alpha) signaling pathway in the presence of an antagonist - cell viability counter screen (AID 1259386);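 also: series mostly up to about 92 µM; cells exposed to compounds for 22 h at 37 °C before the viability read; nearly all actives have a fitted effect of over 30% in size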
Method in brief: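 VM7Luc4E2 cells (endogenous full-length ER-alpha, 4×ERE-luciferase) were held 5 days in phenol red-free medium with 10% charcoal-stripped FBS, plated, then given 10.0nM ICI-182,780 and compounds at 15 concentrations for 22hr at 37C; viability read by CellTiter-Fluor fluorescence.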

[7] = molecular target: Progesterone receptor (Homo sapiens) (UniProt P06401); assay: qHTS assay to identify small molecule agonists of the progesterone receptor (PR) signaling pathway (AID 1346784; calls by dose curve; also: nearly all actives have a fitted effect of over 30% in size)
Method in brief: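 Using charcoal-stripped serum (2%) to limit endogenous steroids, PR-UAS-bla HEK 293T cells received compounds for 16 hr at 37C after 6 hr plating; beta-lactamase FRET fluorescence was recorded following 2 hr substrate loading at room temperature.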

[8] = molecular target: Progesterone receptor (Homo sapiens) (UniProt P06401); assay: qHTS assay to identify small molecule antagonists of the progesterone receptor (PR) signaling pathway (AID 1346795; active = well fitted inhibition curve with a large enough effect in the signal ratio in the repeat runs, not every such curve was filed as active; the % refers to the signal ratio; also: potency is read from the fitted curve at half-maximal effect)
Method in brief: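 Inhibition of R5020-induced (1 nM final) beta-lactamase reporter signal in PR-UAS-bla HEK293T cells was scored by FRET fluorescence after overnight (16 hr) compound treatment.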

[9] = qHTS assay to identify small molecule antagonists of the progesterone receptor (PR) signaling pathway - cell viability counter screen (AID 1346798); also: series mostly up to about 92 µM; nearly all actives have a fitted effect of over 50% in size
Method in brief: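 ATP content as viability readout: CellTiter-Glo luminescence, 30 min room temperature, in PR-UAS-bla HEK293T cells after 16 hr compound/R5020 treatment at 37C and 5% CO2.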

[10] = qHTS assay to identify small molecule agonists of the progesterone receptor (PR) signaling pathway - cell viability counter screen (AID 1346799; calls by dose curve; also: nearly all actives have a fitted effect of over 45% in size; also: potency is read from the fitted curve at half-maximal effect)
Method in brief: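 Cytotoxicity in PR-bla HEK293T cells: 16 h compound, 37C; CellTiter-Glo added post-FRET read; luminescence after 30 min RT.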

[11] = qHTS assay to identify small molecule antagonists of the TGF-beta/Smad signaling pathway - cell viability counter screen (AID 1346824); also: nearly all actives have a fitted effect of over 50% in size
Method in brief: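 SBE-bla HEK 293T cells, incubated overnight, then compound plus 0.25 ng/mL TGF-beta1 (stock added) for 5 hr at 37 C. Viability was read in the same wells by CellTiter-Glo luminescence after 30 min at room temperature.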

[12] = qHTS assay to identify small molecule agonists of the TGF-beta/Smad signaling pathway - cell viability counter screen (AID 1346829); also: top concentration of the series differs between compounds; nearly all actives have a fitted effect of over 45% in size
Method in brief: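 HEK 293T SBE-bla line, 5 hr compound exposure at 37 C, multiplexed CellTiter-Glo viability read by luminescence.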

[13] = qHTS assay to identify small molecule agonists of the TGF-beta/Smad signaling pathway (AID 1346859; active = well fitted activation curve with a large enough effect in the signal ratio in the repeat runs, not every such curve was filed as active; the % refers to the signal ratio; also: series mostly up to about 77 µM)
Method in brief: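 Stable Smad binding element-beta-lactamase HEK 293T cells; 5 hr compound exposure at 37 C under 5% CO2; 2 hr room-temperature substrate step; fluorescence excited at 405 nm, collected at 460 nm and 530 nm.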

[14] = molecular target: Thyrotropin-releasing hormone receptor (Homo sapiens) (UniProt P34981); assay: qHTS assay to identify small molecule antagonists of the thyrotropin-releasing hormone receptor (TRHR) signaling pathway (AID 1346877; active = well fitted inhibition curve with a large enough effect in the repeat runs, not every such curve was filed as active; also: series mostly up to about 51 µM)
Method in brief: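 TRHR-expressing HEK293 cells were seeded, cultured 18 h at 37 °C, then loaded with calcium dye for 2 h. Compounds were pre-incubated 5 min at room temperature before 1 nM TRH (final) was added, and kinetic fluorescence was recorded for 3 min.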

[15] = molecular target: Thyrotropin-releasing hormone receptor (Homo sapiens) (UniProt P34981); assay: qHTS assay to identify small molecule agonists of the thyrotropin-releasing hormone receptor (TRHR) signaling pathway (AID 1346891; calls by dose curve; also: series mostly up to about 58 µM)
Method in brief: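 In 1536-format, 1500 TRHR-Hek293 cells per well grew 18 h, took up calcium dye for 2 h at 37 °C, received compound, and were read kinetically; 15-point titrations, triplicates.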

[16] = Human pregnane X receptor (PXR) small molecule agonists, qHTS cell viability counter screen (AID 1346977); also: nearly all actives have a fitted effect of over 50% in size; also: potency is read from the fitted curve at half-maximal effect
Method in brief: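 Readout is CellTiter-Fluor fluorescence from PXR-Luc HepG2 cells. Plated cells rested 5hr, then were treated with compounds for 24hr at 37C and 5% CO2, with reagent present during the last hour.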

[17] = Caspase-3/7 induction in HepG2 cells by small molecules, qHTS assay (AID 1346978); also: nearly all actives have a fitted effect of over 15% in size
Method in brief: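 Wild-type HepG2 cells, 2,000/well, settled 5 hr at 37 C and 5% CO2, then compound-treated for 17 hr; caspase-3/7 activity read by luminescent Caspase-Glo 3/7 after 30 min at room temperature.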

[18] = Caspase-3/7 induction in CHO-K1 cells by small molecules, qHTS cell viability counter screen (AID 1346979); also: nearly all actives have a fitted effect of over 35% in size; also: potency is read from the fitted curve at half-maximal effect
Method in brief: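 To flag cytotoxic compounds, treated CHO-K1 wild-type cells were given CellTiter-Fluor at 16hr and read fluorescently after 1hr at 37C; the caspase-3/7 luminescence was measured in these same wells.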

[19] = Caspase-3/7 induction in CHO-K1 cells by small molecules, qHTS assay (AID 1346980); also: nearly all actives have a fitted effect of over 15% in size
Method in brief: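 Wild-type CHO-K1 cells exposed to compounds for 17hr at 37 C, 5% CO2. Caspase-3/7 activity then measured by Caspase-Glo 3/7 luminescence after 30min at room temperature.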

[20] = molecular target: Androgen receptor (Homo sapiens) (UniProt P10275); assay: qHTS assay to identify small molecule agonists of the androgen receptor (AR) signaling pathway in the presence of an antagonist (AID 1259381; calls by dose curve; also: nearly all actives have a fitted effect of over 15% in size)
Method in brief: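 MDA-kb2 human breast carcinoma cells carrying an MMTV-luciferase reporter (AR- and GR-responsive) were treated with compounds at 15 concentrations plus 3.0uM final nilutamide for 16hr at 37C without CO2; luminescence was read after ONE-Glo addition.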

Measured: Potency

Chain of Androgen receptor (Homo sapiens) (P10275 whole entry, looked up): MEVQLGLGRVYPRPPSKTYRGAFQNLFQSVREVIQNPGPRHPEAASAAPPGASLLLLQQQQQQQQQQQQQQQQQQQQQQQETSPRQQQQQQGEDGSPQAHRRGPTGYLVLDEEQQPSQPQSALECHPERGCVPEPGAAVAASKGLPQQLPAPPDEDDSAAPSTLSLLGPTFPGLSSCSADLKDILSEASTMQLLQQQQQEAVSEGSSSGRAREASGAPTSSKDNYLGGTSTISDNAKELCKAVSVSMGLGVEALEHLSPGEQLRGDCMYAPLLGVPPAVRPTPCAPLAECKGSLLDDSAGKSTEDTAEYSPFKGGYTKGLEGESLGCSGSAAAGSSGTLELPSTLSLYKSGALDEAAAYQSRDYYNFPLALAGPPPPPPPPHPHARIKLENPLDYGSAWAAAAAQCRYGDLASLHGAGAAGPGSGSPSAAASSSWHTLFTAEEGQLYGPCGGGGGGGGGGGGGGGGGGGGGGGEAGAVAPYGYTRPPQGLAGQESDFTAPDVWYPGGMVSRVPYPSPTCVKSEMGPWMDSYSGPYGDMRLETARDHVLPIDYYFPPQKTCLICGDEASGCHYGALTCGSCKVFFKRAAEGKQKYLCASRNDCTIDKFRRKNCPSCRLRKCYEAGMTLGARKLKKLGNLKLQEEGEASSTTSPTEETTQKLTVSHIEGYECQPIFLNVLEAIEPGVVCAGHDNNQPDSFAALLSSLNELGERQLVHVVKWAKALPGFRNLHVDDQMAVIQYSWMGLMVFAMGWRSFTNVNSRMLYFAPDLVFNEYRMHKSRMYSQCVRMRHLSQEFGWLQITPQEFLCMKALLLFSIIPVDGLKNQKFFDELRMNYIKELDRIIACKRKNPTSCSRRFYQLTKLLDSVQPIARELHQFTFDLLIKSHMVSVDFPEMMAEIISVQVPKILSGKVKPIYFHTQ
Chain of Thyrotropin-releasing hormone receptor (Homo sapiens) (P34981 whole entry, looked up): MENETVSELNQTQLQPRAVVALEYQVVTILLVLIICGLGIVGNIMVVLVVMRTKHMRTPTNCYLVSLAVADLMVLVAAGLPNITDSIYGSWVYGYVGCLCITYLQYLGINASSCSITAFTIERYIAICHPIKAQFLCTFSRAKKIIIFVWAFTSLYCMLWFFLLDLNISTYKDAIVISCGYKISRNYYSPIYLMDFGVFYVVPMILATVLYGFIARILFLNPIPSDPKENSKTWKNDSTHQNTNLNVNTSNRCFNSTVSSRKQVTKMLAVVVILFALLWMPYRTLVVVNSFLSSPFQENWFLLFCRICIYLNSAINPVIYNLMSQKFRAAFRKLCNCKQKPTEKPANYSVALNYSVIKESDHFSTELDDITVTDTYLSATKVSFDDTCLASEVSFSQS
Chain of Estrogen receptor (Homo sapiens) (P03372 whole entry, looked up): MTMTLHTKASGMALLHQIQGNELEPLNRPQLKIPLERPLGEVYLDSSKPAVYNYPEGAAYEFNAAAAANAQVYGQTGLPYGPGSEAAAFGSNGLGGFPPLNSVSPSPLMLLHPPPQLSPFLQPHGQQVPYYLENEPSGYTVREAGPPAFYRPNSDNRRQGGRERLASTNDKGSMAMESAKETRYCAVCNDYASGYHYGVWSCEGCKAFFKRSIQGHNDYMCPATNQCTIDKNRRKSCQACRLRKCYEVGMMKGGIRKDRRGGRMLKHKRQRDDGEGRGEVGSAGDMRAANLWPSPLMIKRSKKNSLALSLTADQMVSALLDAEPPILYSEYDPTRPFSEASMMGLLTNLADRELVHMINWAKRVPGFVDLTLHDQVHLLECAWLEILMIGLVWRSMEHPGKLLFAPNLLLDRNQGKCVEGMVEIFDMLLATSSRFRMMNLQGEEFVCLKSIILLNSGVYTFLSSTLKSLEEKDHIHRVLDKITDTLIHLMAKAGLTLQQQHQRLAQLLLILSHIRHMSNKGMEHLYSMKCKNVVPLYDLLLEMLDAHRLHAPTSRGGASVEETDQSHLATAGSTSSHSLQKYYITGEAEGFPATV
Chain of Thyrotropin receptor (Homo sapiens) (P16473 whole entry, looked up): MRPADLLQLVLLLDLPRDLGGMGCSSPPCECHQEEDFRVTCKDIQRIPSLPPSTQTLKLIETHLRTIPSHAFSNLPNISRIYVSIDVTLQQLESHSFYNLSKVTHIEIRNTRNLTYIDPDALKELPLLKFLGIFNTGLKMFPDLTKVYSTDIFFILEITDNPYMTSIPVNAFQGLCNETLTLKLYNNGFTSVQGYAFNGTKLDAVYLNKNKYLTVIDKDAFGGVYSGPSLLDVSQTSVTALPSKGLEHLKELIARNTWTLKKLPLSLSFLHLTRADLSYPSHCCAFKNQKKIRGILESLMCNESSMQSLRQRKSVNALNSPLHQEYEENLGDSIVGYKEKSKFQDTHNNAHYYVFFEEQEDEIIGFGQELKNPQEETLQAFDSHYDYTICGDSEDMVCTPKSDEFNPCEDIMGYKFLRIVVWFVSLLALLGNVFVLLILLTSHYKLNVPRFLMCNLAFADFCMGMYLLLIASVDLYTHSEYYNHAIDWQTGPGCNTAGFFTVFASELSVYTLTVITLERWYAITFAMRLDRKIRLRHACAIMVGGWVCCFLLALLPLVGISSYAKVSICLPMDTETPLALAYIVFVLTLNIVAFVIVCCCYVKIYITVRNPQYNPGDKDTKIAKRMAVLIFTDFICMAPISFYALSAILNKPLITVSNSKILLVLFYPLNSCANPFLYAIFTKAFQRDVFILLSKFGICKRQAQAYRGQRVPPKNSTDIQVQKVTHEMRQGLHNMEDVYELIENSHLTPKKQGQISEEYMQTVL
Chain of Progesterone receptor (Homo sapiens) (P06401 whole entry, looked up): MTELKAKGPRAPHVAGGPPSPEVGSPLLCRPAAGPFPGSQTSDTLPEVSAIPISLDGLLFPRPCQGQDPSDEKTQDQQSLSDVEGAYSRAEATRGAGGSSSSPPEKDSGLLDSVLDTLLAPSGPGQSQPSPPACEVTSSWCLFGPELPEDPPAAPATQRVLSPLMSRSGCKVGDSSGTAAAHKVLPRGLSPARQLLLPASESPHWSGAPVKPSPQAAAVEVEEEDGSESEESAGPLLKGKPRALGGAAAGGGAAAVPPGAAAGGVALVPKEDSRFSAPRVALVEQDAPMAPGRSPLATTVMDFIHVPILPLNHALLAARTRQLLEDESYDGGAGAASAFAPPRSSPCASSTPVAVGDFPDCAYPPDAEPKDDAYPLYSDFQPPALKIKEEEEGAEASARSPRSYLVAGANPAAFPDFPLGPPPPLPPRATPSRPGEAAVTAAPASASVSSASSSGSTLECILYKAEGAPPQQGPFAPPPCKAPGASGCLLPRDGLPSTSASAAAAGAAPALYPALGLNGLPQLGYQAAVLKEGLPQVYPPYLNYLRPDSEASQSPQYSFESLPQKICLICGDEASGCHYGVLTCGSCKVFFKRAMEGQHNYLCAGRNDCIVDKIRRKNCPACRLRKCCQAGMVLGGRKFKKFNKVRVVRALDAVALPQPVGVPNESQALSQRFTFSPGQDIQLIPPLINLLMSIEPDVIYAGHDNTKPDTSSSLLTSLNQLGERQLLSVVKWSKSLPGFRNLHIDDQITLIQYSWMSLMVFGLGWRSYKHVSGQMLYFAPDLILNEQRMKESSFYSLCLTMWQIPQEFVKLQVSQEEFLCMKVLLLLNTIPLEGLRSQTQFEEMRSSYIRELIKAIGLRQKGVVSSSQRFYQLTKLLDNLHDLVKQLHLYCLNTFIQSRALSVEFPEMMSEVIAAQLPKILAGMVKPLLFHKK

Cc1cccc([N+](=O)[O-])c1
not listed: [20]
inactive: all other assays above

CCN(CC)c1ccccc1
not listed: [4] | [5]
inactive: all other assays above

c1ccc(-c2ccccc2)cc1
not listed: [8]
inactive: all other assays above

CCOP(=S)(OCC)Oc1cnc2ccccc2n1
not listed: [20]
inactive: all other assays above

CCOP(=S)(OCC)SCCSCC
not listed: [3] | [5] | [11] | [18] | [20]
inactive: all other assays above

O=C(O)c1ccccn1
not listed: [4] | [5] | [14] | [15] | [18] | [20]
inactive: all other assays above

CCN(CC)CCO
not listed: [3] | [5] | [18] | [20]
inactive: all other assays above

Cc1cc(Cl)ccc1O
not listed: [3] | [5] | [20]
inactive: all other assays above

CC(C)(C)OOC(C)(C)C
not listed: [5] | [20]
inactive: all other assays above

OCCN(CCO)CCO
not listed: [3] | [14] | [15] | [20]
inactive: all other assays above

O=[N+]([O-])c1ccccc1
not listed: [5] | [20]
inactive: all other assays above

Nc1ccc(Br)cc1
27.3 µM (active) and inactive: [10]
active: [8] 61 µM
not listed: [5] | [18] | [20]
inactive: all other assays above

CC1OC(C)OC(C)O1 (stereo not drawn)
not listed: [3] | [4] | [5] | [14] | [15] | [20]
inactive: all other assays above

CCCN(CCC)N=O
not listed: [5] | [18] | [20]
inactive: all other assays above

c1ccc2c(c1)Oc1ccccc1O2
not listed: [3] | [14] | [15] | [20]
inactive: all other assays above

Oc1ccccc1Cl
not listed: [3] | [20]
inactive: all other assays above

CCCCCOC(=O)c1ccccc1C(=O)OCCCCC
not listed: [5] | [8] | [18] | [20]
inactive: all other assays above

Nc1ccccc1C(=O)O
not listed: [5] | [20]
inactive: all other assays above

O=NN1CCCC1
20.2 µM (active) and inactive: [1]
not listed: [5] | [9] | [14] | [15] | [18] | [20]
inactive: all other assays above

CC(C)OC(=O)Nc1ccccc1
not listed: [5] | [18] | [20]
inactive: all other assays above

COP(N)(=O)SC (stereo not drawn)
not listed: [5] | [20]
inactive: all other assays above

Cc1ccc(N)cc1N
not listed: [4] | [20]
inactive: all other assays above

C[C@]12CC[C@H]3[C@@H](CC[C@@]45O[C@@H]4C(O)=C(C#N)C[C@]35C)[C@@H]1CC[C@@H]2O
not listed: [3] | [8] | [13] | [14] | [15] | [18] | [20]
inactive: all other assays above

O=S(=O)(c1ccc(O)cc1)c1ccc(O)cc1
active: [3] 54.5 µM
not listed: [4] | [5] | [18] | [20]
inactive: all other assays above

O=[N+]([O-])c1ccc(Oc2ccc(Cl)cc2Cl)cc1
active: [8] 15.4 µM and 9.69 µM
not listed: [3] | [9] | [18] | [20]
inactive: all other assays above

COC(=O)NC(=S)Nc1ccccc1NC(=S)NC(=O)OC
not listed: [5] | [20]
inactive: all other assays above

CN1C(=O)CN=C(c2ccccc2)c2cc(Cl)ccc21
27.7 µM (active) and inactive: [10]
not listed: [3] | [8] | [17] | [20]
inactive: all other assays above

ClCc1cccnc1
not listed: [5] | [20]
inactive: all other assays above

C#CC(C)(C)NC(=O)c1cc(Cl)cc(Cl)c1
not listed: [3] | [20]
inactive: all other assays above

CN(C)[C@@H]1C(=O)C(C(N)=O)=C(O)[C@@]2(O)C(=O)C3=C(O)c4c(O)cccc4[C@@](C)(O)[C@H]3C[C@@H]12
not listed: [3] | [20]
inactive: all other assays above

Clc1ccc(Cl)cc1
active: [18] 2.17 µM
2.17 µM (active) and inactive: [16]
not listed: [5] | [20]
inactive: all other assays above

CCCCCCCCCl
not listed: [4] | [5] | [8] | [20]
inactive: all other assays above

CCCCCCCCCCCC#N
not listed: [3] | [5] | [14] | [15] | [20]
inactive: all other assays above

CCC(C)(CC)c1cc(NC(=O)c2c(OC)cccc2OC)on1
not listed: [3] | [4] | [5] | [8] | [9] | [18] | [20]
inactive: all other assays above

CC1C=[C-]C=C1.[C-]#[O+].[C-]#[O+].[C-]#[O+].[Mn]
not listed: [5] | [14] | [15] | [20]
inactive: all other assays above
